Laboratory results taken from the supplement of paper PMC12350171.
Structures can show the parent of a compound that is named as a salt.

Key:
Conditions in all cases: 20 µM
[1] = system: Salmonella enterica typhimurium; experiment: growth AUC normalised to DMSO control (fraction of control); higher = less growth inhibition, active = hit call of the paper
Method in brief: (§1)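 Pathogens passaged twice anaerobically were inoculated at a starting OD578 of 0.01 into pre-reduced mGAM plates with drug at 20 μM and 1% DMSO, sealed with breathable membranes. Haemophilus parainfluenzae medium was supplemented with hemin and NAD. OD578 was read hourly for 24 h, with three biological replicates. Growth-curve AUC was computed by the trapezoidal rule up to the exponential-to-stationary transition and normalised to DMSO controls on the same plate.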

Shigella flexneri = experiment: as above
Method in brief: as §1

Vibrio cholerae = experiment: as above
Method in brief: as §1

[2] = system: Yersinia pseudotuberculosis; experiment: as above
Method in brief: as §1

P. vulgatus RND KO = experiment: growth AUC normalised to DMSO control (median) (fraction of control); higher = less growth inhibition, active = hit call of the paper
Method in brief: (§2)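 Strains were passaged twice overnight without oxygen, then grown in mGAM in 96-well plates with each approved-drug library compound at 20 μM and 1% DMSO, starting at OD578 0.01. OD578 was read hourly for 24 h inside an anaerobic incubator. Curves were truncated at entry into stationary phase, and the trapezoidal-rule area under the curve was normalised to same-plate vehicle wells. The value is the median across three biological replicates.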

P. vulgatus WT = experiment: as above
Method in brief: as §2

[3] = system: S. enterica typhimurium WT; experiment: as above
Method in brief: as §2

[4] = system: S. enterica typhimurium tolC KO; experiment: as above
Method in brief: as §2

Measured: growth AUC normalised to DMSO control
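Wherever growth AUC normalised to DMSO control (median) is given: active when median AUC fell below 0.1.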

NC(CO)C(=O)NNCc1ccc(O)c(O)c1O (stereo unspecified) [Benserazide hydrochloride]
inactive: [1] 1 | Shigella flexneri 1 | Vibrio cholerae 1.01 | [2] 0.942 | P. vulgatus RND KO 0.969 | P. vulgatus WT 0.973 | [3] 0.982 | [4] 1

Nc1nc(=O)[nH]cc1F [Flucytosine]
inactive: [1] 0.983 | Shigella flexneri 0.968 | Vibrio cholerae 0.961 | [2] 1.01 | P. vulgatus RND KO 0.996 | P. vulgatus WT 0.991 | [3] 1 | [4] 0.965

CCCC(CCC)C(=O)O [Valproic acid]
inactive: [1] 1.01 | Shigella flexneri 1.02 | Vibrio cholerae 1.05 | [2] 1.01 | P. vulgatus RND KO 1.06 | P. vulgatus WT 1.07 | [3] 1 | [4] 1.01

CCOC1O[C@H]([C@@H](COCc2ccccc2)OCc2ccccc2)[C@H](OCc2ccccc2)[C@H]1O (stereo partly specified) [Tribenoside]
inactive: [1] 1 | Shigella flexneri 1.01 | Vibrio cholerae 1 | [2] 0.988 | P. vulgatus RND KO 0.946 | P. vulgatus WT 0.987 | [3] 1.01 | [4] 0.959

CC[C@H]1OC(=O)[C@H](C)[C@@H](O[C@H]2C[C@@](C)(OC)[C@@H](O)[C@H](C)O2)[C@H](C)[C@@H](O[C@@H]2O[C@H](C)C[C@H](N(C)C)[C@H]2O)[C@](C)(O)C[C@@H](C)CN(C)[C@H](C)[C@@H](O)[C@]1(C)O [Azithromycin]
active: [1] 0.0316 | Shigella flexneri 0.0334 | Vibrio cholerae 0.0396 | [2] 0.0337 | P. vulgatus RND KO 0.0189 | P. vulgatus WT 0.0116 | [3] 0.0218 | [4] 0.00733

Clc1cc(Cl)c(OCC#CI)cc1Cl [Haloprogin]
inactive: [1] 1.02 | Shigella flexneri 1.02 | Vibrio cholerae 1.05 | [2] 0.973 | P. vulgatus RND KO 1.01 | P. vulgatus WT 1.08 | [3] 1.04 | [4] 0.993

C[C@]12CC[C@H]3[C@@H](CCC4=CC(=O)CC[C@@]43C)[C@@H]1CC[C@@H]2C(=O)CO [Deoxycorticosterone]
inactive: [1] 1 | Shigella flexneri 1.03 | Vibrio cholerae 1.03 | [2] 1.03 | P. vulgatus RND KO 1.07 | P. vulgatus WT 1.07 | [3] 1 | [4] 0.933

CNC(=C[N+](=O)[O-])NCCSCc1csc(CN(C)C)n1 [Nizatidine]
inactive: [1] 0.998 | Shigella flexneri 0.989 | Vibrio cholerae 0.997 | [2] 1 | P. vulgatus RND KO 1.03 | P. vulgatus WT 1.04 | [3] 1.02 | [4] 0.989

C[C@]12CC[C@@H]3c4ccc(O)cc4CC[C@H]3[C@@H]1CC[C@@H]2O [Estradiol-17 beta]
inactive: [1] 1.02 | Shigella flexneri 1.01 | Vibrio cholerae 0.992 | [2] 1.01 | P. vulgatus RND KO 0.941 | P. vulgatus WT 0.941 | [3] 1.02 | [4] 0.997

NS(=O)(=O)c1cc2c(cc1Cl)NC(C(Cl)Cl)NS2(=O)=O (stereo unspecified) [Trichlormethiazide]
inactive: [1] 0.974 | Shigella flexneri 1.04 | Vibrio cholerae 0.957 | [2] 0.986 | P. vulgatus RND KO 0.974 | P. vulgatus WT 0.982 | [3] 1.01 | [4] 0.999

CCCCC(C)(O)C/C=C/[C@H]1[C@H](O)CC(=O)[C@@H]1CCCCCCC(=O)OC (mixture of isomers) [Misoprostol]
inactive: [1] 1.02 | Shigella flexneri 1.01 | Vibrio cholerae 1.02 | [2] 1.01 | P. vulgatus RND KO 0.996 | P. vulgatus WT 0.992 | [3] 1.01 | [4] 0.991

CC1=C(/C=C/C(C)=C/C=C/C(C)=C/C(=O)O)C(C)(C)CCC1 [Retinoic acid]
inactive: [1] 1 | Shigella flexneri 0.994 | Vibrio cholerae 1 | [2] 0.998 | P. vulgatus RND KO 0.996 | P. vulgatus WT 0.992 | [3] 1 | [4] 0.993

NCCc1ccc(O)c(O)c1 [Dopamine hydrochloride]
inactive: [1] 1.02 | Shigella flexneri 1.05 | Vibrio cholerae 0.989 | [2] 1.01 | P. vulgatus RND KO 1.03 | P. vulgatus WT 1.02 | [3] 1 | [4] 0.99

CN1CCN(c2c(F)cc3c(=O)c(C(=O)O)cn4c3c2SCC4)CC1 [Rufloxacin]
active: [1] 0.006 | Shigella flexneri 0.0254 | Vibrio cholerae 0.0252 | [2] 0.0274 | [3] 0.0284 | [4] 0.00853
inactive: P. vulgatus RND KO 0.63 | P. vulgatus WT 0.47

Cc1cc(C(=O)NNCc2ccccc2)no1 [Isocarboxazid]
inactive: [1] 0.994 | Shigella flexneri 1.02 | Vibrio cholerae 1.03 | [2] 0.996 | P. vulgatus RND KO 1.05 | P. vulgatus WT 1.05 | [3] 0.998 | [4] 0.993

COc1cc(N)c(Cl)cc1C(=O)NC1CCN(CCCOc2ccc(F)cc2)CC1OC (stereo unspecified) [Cisapride]
inactive: [1] 1 | Shigella flexneri 1.01 | Vibrio cholerae 0.929 | [2] 0.989 | P. vulgatus RND KO 0.945 | P. vulgatus WT 0.941 | [3] 1 | [4] 0.947

CC(NCCc1ccc(O)cc1)C(O)c1ccc(O)cc1 (stereo unspecified) [Ritodrine hydrochloride]
inactive: [1] 1.01 | Shigella flexneri 1.02 | Vibrio cholerae 0.999 | [2] 1 | P. vulgatus RND KO 1 | P. vulgatus WT 1.01 | [3] 1 | [4] 0.997

CCOC(=O)C1=C(C)NC(C)=C(C(=O)OC)C1c1cccc([N+](=O)[O-])c1 (stereo unspecified) [Nitrendipine]
inactive: [1] 1.04 | Shigella flexneri 1 | Vibrio cholerae 1.06 | [2] 1.01 | P. vulgatus RND KO 1.09 | P. vulgatus WT 1.04 | [3] 0.996 | [4] 0.982

C[C@H](CCC(=O)O)[C@H]1CC[C@H]2[C@@H]3[C@H](O)C[C@@H]4C[C@H](O)CC[C@]4(C)[C@H]3CC[C@]12C [Chenodiol]
inactive: [1] 0.991 | Shigella flexneri 0.96 | Vibrio cholerae 0.988 | [2] 1.01 | P. vulgatus RND KO 0.922 | P. vulgatus WT 0.94 | [3] 0.998 | [4] 1.01

CCN(CC)C(=O)Nc1ccc(OCC(O)CNC(C)(C)C)c(C(C)=O)c1 (stereo unspecified) [Celiprolol hydrochloride]
inactive: [1] 0.995 | Shigella flexneri 0.992 | Vibrio cholerae 0.99 | [2] 1.01 | P. vulgatus RND KO 0.997 | P. vulgatus WT 1.01 | [3] 0.994 | [4] 0.994

CNCC(O)c1ccc(O)c(O)c1 (stereo unspecified) [Racepinephrine hydrochloride]
inactive: [1] 1.03 | Shigella flexneri 1.02 | Vibrio cholerae 1.09 | [2] 1.04 | P. vulgatus RND KO 1.01 | P. vulgatus WT 1 | [3] 1.01 | [4] 1

CCc1cc(Cl)c(OC)c(C(=O)NC[C@@H]2CCCN2CC)c1O [(S,-) Eticlopride hydrochloride]
inactive: [1] 1 | Shigella flexneri 1.01 | Vibrio cholerae 0.922 | [2] 0.986 | P. vulgatus RND KO 1.06 | P. vulgatus WT 1.03 | [3] 1 | [4] 0.947

CC[N+](CC)(CC)CCC(O)(c1ccccc1)C1CCCCC1 (stereo unspecified) [Tridihexethyl chloride]
inactive: [1] 1 | Shigella flexneri 1.03 | Vibrio cholerae 1.05 | [2] 1 | P. vulgatus RND KO 1.06 | P. vulgatus WT 1.07 | [3] 1.02 | [4] 0.686

Cn1c(=O)c2c(ncn2CC(O)CO)n(C)c1=O (stereo unspecified) [Diprophylline]
inactive: [1] 0.986 | Shigella flexneri 0.996 | Vibrio cholerae 0.971 | [2] 1 | P. vulgatus RND KO 1 | P. vulgatus WT 0.989 | [3] 0.991 | [4] 0.998

Clc1ccc(CSC(Cn2ccnc2)c2ccc(Cl)cc2Cl)cc1 (stereo unspecified) [Sulconazole nitrate]
inactive: [1] 1.04 | Shigella flexneri 1.06 | Vibrio cholerae 1.05 | [2] 1.02 | P. vulgatus RND KO 1.06 | P. vulgatus WT 1.08 | [3] 0.997 | [4] 0.911

O=C1CC2(CCCC2)CC(=O)N1CCCCN1CCN(c2ncccn2)CC1 [Buspirone hydrochloride]
inactive: [1] 1.01 | Shigella flexneri 1.08 | Vibrio cholerae 1.04 | [2] 1 | P. vulgatus RND KO 1.12 | P. vulgatus WT 1.11 | [3] 0.986 | [4] 0.979

C[C@@H]1C[C@H]2[C@@H]3C[C@H](F)C4=CC(=O)C=C[C@]4(C)[C@@]3(F)[C@@H](O)C[C@]2(C)[C@@]1(O)C(=O)CO [Flumethasone]
inactive: [1] 0.995 | Shigella flexneri 0.994 | Vibrio cholerae 0.997 | [2] 0.993 | P. vulgatus RND KO 1.01 | P. vulgatus WT 1.02 | [3] 0.997 | [4] 1.01
